Measurements reported in PubChem BioAssay (NCATS).
Values joined by “and” are separate entries in the source; they are usually repeats but may differ in a detail not shown here. Equal entries are not always repeated. Results filed as inconclusive are left out. Active and inactive are the calls of the source. Calls come from the whole dose curve; as a rule, active = well fitted curve in the direction sought with a large enough effect; inconclusive = small, poorly fitted or top-dose-only effect, or another doubt; inactive = no such curve, though single readings can be large; an effect the other way counts as inactive or inconclusive.

What was measured:
[1] = Primary qHTS for inhibitors of nuclear receptor binding SET domain protein 2 (NSD2) in an isogenic RCH-ACV NSD2 p.E1099K mutant (9B) (AID 1645876); conditions: RCH-ACV NSD2 E1099K (9B) viability, CellTiter-Glo, 72 h; series mostly up to 44.9 µM; note: nearly all actives have a fitted effect of over 70% in size; note: potency is the fitted concentration of half-maximal effect
[2] = Primary qHTS for inhibitors of nuclear receptor binding SET domain protein 2 (NSD2) in an RCH-ACV wild type WT cells (2C) (AID 1645877); conditions: RCH-ACV (leukaemia line) NSD2 WT (2C) viability, CellTiter-Glo, 72 h; series mostly up to 44.9 µM; note: nearly all actives have a fitted effect of over 70% in size; note: potency is the fitted concentration of half-maximal effect
[3] = target: Catechol O-methyltransferase (Homo sapiens) (UniProt P21964); assay: Confirmatory Screen for Target Class Profiling of Small Molecule Inhibitors of Methyltransferases (AID 1745852); conditions: MTase-Glo luminescence, SAH detection, recombinant enzyme; measured here: COMT max response; stronger effect = lower value
Chain of Catechol O-methyltransferase (Homo sapiens) (P21964 whole entry, looked up): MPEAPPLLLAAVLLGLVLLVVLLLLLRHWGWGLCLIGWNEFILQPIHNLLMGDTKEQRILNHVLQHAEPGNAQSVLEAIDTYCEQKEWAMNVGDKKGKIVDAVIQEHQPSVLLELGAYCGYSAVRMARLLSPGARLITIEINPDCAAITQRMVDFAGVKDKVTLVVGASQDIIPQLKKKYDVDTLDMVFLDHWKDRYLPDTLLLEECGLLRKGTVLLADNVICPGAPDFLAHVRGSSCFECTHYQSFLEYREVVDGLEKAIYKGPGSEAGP

SMILES	Potency [1]	Potency [2]	activity [3] [%]
C/C=C/c1cc(OC)c2c(c1)[C@@H](C)[C@@H](c1ccc(O)c(OC)c1)O2	8980 nM (active)	14200 nM (active)	-61.3
Cc1nc([C@](C)(O)CO)sc1-c1cnc(N)c(O[C@H](C)c2cc(F)ccc2-n2nccn2)c1	8330 nM (active)	13200 nM (active)	-59.6
Cc1cc(O)c(-c2ccc([C@@H](C)CN(C)C)cc2)c2c1[nH]c(=O)c1sccc12	74.2 nM (active)	74.2 nM (active)	-22.7
NCCCNc1ccc(Nc2nccc(Nc3cc(C4CC4)[nH]n3)n2)cc1	578 nM (active)	515 nM (active)	-13.5
COc1cc(C(=O)OC[C@H]2O[C@@H](Oc3ccccc3/C=C/C(=O)O)[C@H](O)[C@@H](O)[C@@H]2O)cc(OC)c1OC	inactive	inactive	-77.7
CC(C)c1c2cc(-c3ccnc(NC4CCC(NC5CCOCC5)CC4)n3)ccc2nn1C (stereo unspecified)	163 nM (active) and 148 nM (active)	129 nM (active) and 93.4 nM (active)	-27.8
CCC(C)C(=O)OC1CC(O)C23C4OCC5(C(O)CC2C1(C)C(O)O4)C3C(=O)C(O)C1(C)C(O)(c2ccoc2)CC2OC251 (stereo unspecified)	136 nM (active)	76.5 nM (active)	-73
COc1cc([C@H]2c3cc(O)c(OC)cc3C[C@@H](CO[C@@H]3O[C@H](CO)[C@@H](O)[C@H](O)[C@H]3O)[C@@H]2CO)ccc1O	inactive	inactive	
O=C(O)c1ccc(CN2CCC(CN[C@@H]3C[C@H]3c3ccccc3)CC2)cc1	inactive	inactive	4.43
